Each compound was assayed against Fibroblast growth factor 2 (Homo sapiens) (UniProt P09038) (assay: basic fibroblast growth factor binding to printed compounds – biochemical, small-molecule microarray, 635/667 nm fluorescence, primary screen (AID 1133)). Conditions: FGF2, fluorescence 635/667, higher = more signal.
Sequence of Fibroblast growth factor 2 (Homo sapiens) (P09038 whole entry, looked up): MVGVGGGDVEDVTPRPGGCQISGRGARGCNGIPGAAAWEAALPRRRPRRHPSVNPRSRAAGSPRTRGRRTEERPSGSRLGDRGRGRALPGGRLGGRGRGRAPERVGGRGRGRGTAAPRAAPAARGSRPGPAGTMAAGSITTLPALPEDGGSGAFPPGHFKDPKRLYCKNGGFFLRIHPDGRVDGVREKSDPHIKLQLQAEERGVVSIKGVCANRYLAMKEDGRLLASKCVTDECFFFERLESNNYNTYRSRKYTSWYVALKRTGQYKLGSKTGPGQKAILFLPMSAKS

SMILES | composite z-score
O=C1O[C@H](c2ccccc2)[C@H](c2ccccc2)N2[C@H]1[C@@H](C(=O)Nc1nc3ccccc3s1)[C@]1(C(=O)Nc3ccc(C#CCCO)cc31)[C@H]2c1ccc(OCCO)cc1 | 1.15
C=CCOC(=O)[C@H]1[C@@H]2C(=O)O[C@@H](c3ccccc3)[C@@H](c3ccccc3)N2[C@@H](c2ccc(OCCOC(=O)[C@@H]3C[C@@H]4C(=O)N[C@@H](CCCC[N+](C)(C)C)C(=O)N4[C@@H]3c3ccc(O)cc3)cc2)[C@]12C(=O)Nc1ccccc12 | 1.51
COCCCN1C(=O)[C@@]2(Cc3ccccc31)c1ccccc1C(=O)N(Cc1ccccc1C(F)(F)F)[C@H]2c1ccc(CO)cc1 | 1.14
COc1cc2c(cc1OC)CN(C(=O)[C@@H]1[C@H]3C(=O)O[C@H](c4ccccc4)[C@H](c4ccccc4)N3[C@H](c3ccc(O)cc3)[C@@]13C(=O)Nc1ccc(C#CC4(O)CCCCCC4)cc13)CC2 | 1.35
COCCOC(=O)N1C(=O)[C@@]2(c3ccccc31)[C@H](c1ccccc1OCCO)N1[C@H](c3ccccc3)[C@H](c3ccccc3)OC(=O)[C@H]1[C@@H]2C(=O)Nc1nc2ccccc2s1 | 1.03
C=C[C@H](COC(C)=O)N(C(=O)OC(C)(C)C)S(=O)(=O)c1ccc(Br)cc1 | 0.433
COc1cc(CO)cc(I)c1O[C@H]1C=C(C(=O)NCCO)C[C@@H](N(CCN2CCOCC2)C(=O)C2CCOC2)[C@@H]1O (stereo partly drawn) | 0.675
COC(=O)[C@@]1(Cc2ccc(F)cc2)[C@H]2c3cc(C(=O)N4CCCC4)n(Cc4ccc(C)o4)c3C[C@H]2CN1C(=O)c1ccccc1 | -0.708

— PubChem BioAssay
